Here are results for 4 compounds from PubChem BioAssay (NCATS).

The structures appear in SMILES notation. Results filed as inconclusive are left out. The source holds several records for some structures; these can differ, active in one and inactive in another. Unmarked numbers belong to inactive results. Calls of active or inactive are those of the source. Unless noted, calls come from the whole dose curve; as a rule, active = well fitted curve in the direction sought with a large enough effect; inconclusive = small, poorly fitted or top-dose-only effect, or another doubt; inactive = no such curve, though single readings can be large; an effect the other way counts as inactive or inconclusive.

The target of assay [1] is Peroxisome proliferator-activated receptor delta (Homo sapiens) (UniProt Q03181). In words: qHTS assay for small molecule agonists of peroxisome proliferator-activated receptor delta signaling (AID 588534; calls by dose curve;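 note: 0% = DMSO basal wells and 100% = positive control agonist at 10 µM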). In a few lines: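 Agonist-mode beta-lactamase reporter readout (CCF4 dye, 2 h at RT) after 18 h at 37 °C exposure to a titration; Hill-equation fitting gave EC50 and maximal response.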
Background: qHTS replaces the single test concentration by a dilution series.

Assay [2] in a line: Cell Viability - LYMP2-001 (AID 921). Note: potency is the fitted concentration of half-maximal effect; nearly all actives have a fitted effect of over 70% in size. In a few lines:
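A lymphoblastoid cell line of human origin was treated with library compounds across a concentration series for 24 hours, and viable cell number was estimated from ATP-driven luciferase light output. Hill modeling gave AC50.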

A short description of assay [3]: Cell Viability - LYMP2-009 (AID 968). Note: potency is the fitted concentration of half-maximal effect; nearly all actives have a fitted effect of over 55% in size.
Assay [4] can be described thus: Cell Viability - LYMP2-011 (AID 969). Note: potency is the fitted concentration of half-maximal effect; nearly all actives have a fitted effect of over 60% in size. In outline:
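Cytotoxicity qHTS with ATP content as read-out: lymphoblastoid cells (2500/well) exposed to compound for 24 h at 37 C, then luciferase luminescence measured. Concentration-response data fitted with the standard Hill equation to give AC50.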

Assay [5] in a line: Cell Viability - LYMP2-013 (AID 970). Note: potency is the fitted concentration of half-maximal effect; nearly all actives have a fitted effect of over 55% in size. In outline: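 qHTS cytotoxicity: ATP-dependent luminescence (CellTiter-Glo, 30 min room temperature) read after 24 h compound exposure at 37 C of 2500 LYMP2-013 lymphoblastoid cells per well. Concentration-response fitted with Hill equation to give AC50.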
Assay [6] can be described thus: Cell Viability - LYMP2-015 (AID 971). Note: potency is the fitted concentration of half-maximal effect; nearly all actives have a fitted effect of over 55% in size. In outline: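 Cytotoxicity readout: decrease in intracellular ATP (CellTiter-Glo luminescence) in 2500 LYMP2-015 lymphoblastoid cells/well after 24 h compound exposure at 37 C. Concentration-response data fitted with the standard Hill equation to give AC50.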
Assay [7] in a line: Cell Viability - LYMP2-017 (AID 972). Note: potency is the fitted concentration of half-maximal effect; nearly all actives have a fitted effect of over 55% in size. In a few lines: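 CellTiter-Glo luminescence (cellular ATP, 30 min RT) measured cytotoxicity after 24 hr compound treatment at 37 C. Cells were a human lymphoblastoid line, LYMP2-017, plated at 2500/well and incubated 5 hr first; concentration-response fitted with Hill equation for AC50.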
Assay [8] can be described thus: Cell Viability - LYMP2-019 (AID 973). In outline: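 AC50 values come from Hill-equation fits of luminescent intracellular ATP (CellTiter-Glo, 30 min, room temperature) following 24 h compound exposure at 37 C. Cells: LYMP2-019 lymphoblastoid line, 2500 per well, in complete culture medium.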
Assay [9] can be described thus: Cell Viability - LYMP2-021 (AID 974). In outline: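 AC50 values come from Hill-equation fits to CellTiter-Glo luminescence (ATP content), read after 24 hour compound exposure at 37 C of 2500 LYMP2-021 lymphoblastoid cells/well; tetraoctylammonium bromide as positive control.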
Assay [10] in a line: Cell Viability - LYMP2-023 (AID 975). In a few lines: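 Intracellular ATP, read by CellTiter-Glo luminescence, reports viability after 24 hr compound exposure at 37 C. 2500 lymphoblastoid cells/well (LYMP2-023) seeded 5 hr beforehand; Hill fits give AC50; positive control tetraoctylammonium bromide.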
Assay [11] can be described thus: Cell Viability - LYMP2-025 (AID 976). Note: potency is the fitted concentration of half-maximal effect. In outline: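 Cytotoxicity read as loss of intracellular ATP (luciferase luminescence) after 24 h compound treatment at 37 C. Uses LYMP2-025 lymphoblastoid cells in 1536-well format; Hill-equation modelling gives AC50; tetraoctylammonium bromide as positive control.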
Assay [12] in a line: Cell Viability - LYMP2-002 (AID 977). Note: potency is the fitted concentration of half-maximal effect. In outline:
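Human lymphoblastoid cells (2500/well) in complete medium were preincubated 5 hr at 37 C, then exposed to compounds for 24 hr at 37 C. Intracellular ATP was read by CellTiter-Glo luminescence; AC50 came from Hill-equation concentration-response fits.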

Assay [13] is described as follows: Cell Viability - LYMP2-006 (AID 978). Note: potency is the fitted concentration of half-maximal effect; nearly all actives have a fitted effect of over 60% in size. In a few lines: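 In this cytotoxicity screen, the human lymphoblastoid line grew in complete medium with test compounds for 24 hr at 37 C. Cellular ATP served as the viability signal.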
A short description of assay [14]: Cell Viability - LYMP2-007 (AID 979).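 Note: potency is the fitted concentration of half-maximal effect; cells exposed to compound for 24 h before reading; nearly all actives have a fitted effect of over 60% in size.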 In outline:
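AC50 values come from Hill-equation fits of luminescent intracellular ATP (CellTiter-Glo, 30 min, room temperature) following 24 h compound exposure at 37 C. Cells: LYMP2-007 lymphoblastoid line, 2500 per well, in complete culture medium.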

Assay [15] in a line: Cell Viability - LYMP2-008 (AID 980). Note: potency is the fitted concentration of half-maximal effect; nearly all actives have a fitted effect of over 60% in size. In outline: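 Cytotoxicity determined from ATP-dependent luciferase luminescence (CellTiter-Glo) following 24 h compound exposure of human lymphoblastoid LYMP2-008 cells at 37 C. Concentration-response data fitted to the Hill equation to give AC50.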
A short description of assay [16]: Cell Viability - LYMP2-010 (AID 981). In a few lines: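 CellTiter-Glo ATP luminescence measured cytotoxicity after 24 h compound exposure at 37 C. LYMP2-010 cells were seeded at 2500/well, with tetraoctylammonium bromide as control; concentration-response curves gave AC50 values by the Hill equation.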
Assay [17] is described as follows: Cell Viability - LYMP2-012 (AID 982).
Assay [18] is described as follows: Cell Viability - LYMP2-014 (AID 983). Note: potency is the fitted concentration of half-maximal effect; nearly all actives have a fitted effect of over 50% in size. In a few lines: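 Intracellular ATP loss, read by luciferase luminescence, measures acute cytotoxicity after 24 h compound exposure of lymphoblastoid LYMP2-014 cells (2500/well, 37 C). Concentration-response data fitted to the Hill equation for AC50.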
Assay [19] is described as follows: Cell Viability - LYMP2-016 (AID 984). In outline:
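Concentration-dependent ATP depletion measured in LYMP2-016 lymphoblastoid cells, 24 h, 37 C; luciferase-based luminescent detection; Hill-equation AC50.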

Assay [20] can be described thus: Cell Viability - LYMP2-018 (AID 985). Note: potency is the fitted concentration of half-maximal effect; nearly all actives have a fitted effect of over 50% in size. In outline: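 Viability read as CellTiter-Glo luminescence (cellular ATP) after 24 hr compound exposure at 37 C of 2500 LYMP2-018 lymphoblastoid cells/well, pre-plated 5 hr. Hill-equation modelling gave AC50.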
Assay [21] is described as follows: Cell Viability - LYMP2-020 (AID 986). In a few lines:
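Cytotoxicity in qHTS format: luminescent ATP readout from CellTiter-Glo after 24 h compound exposure at 37 C in complete medium. LYMP2-020 lymphoblastoid cells were seeded at 2500/well; concentration-response data fitted to the Hill equation for AC50.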

A short description of assay [22]: Cell Viability - LYMP2-022 (AID 987). In outline: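 Cytotoxicity read as decreased cellular ATP (CellTiter-Glo luminescence, 30 min room temperature) after 24 hours compound exposure of 2500 lymphoblastoid LYMP2-022 cells/well at 37 C. Concentration-response data fitted with standard Hill equation for AC50.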
Assay [23] in a line: Cell Viability - LYMP2-024 (AID 988). In outline:
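Cytotoxicity was taken as a decrease in ATP (CellTiter-Glo luminescence) after 24 hr compound exposure at 37 C of LYMP2-024 lymphoblastoid cells, 2500 cells/well. Concentration-response data were fitted to the Hill equation to give AC50.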

Assay [24] in a line: Cell Viability - LYMP2-026 (AID 989). Note: potency is the fitted concentration of half-maximal effect; nearly all actives have a fitted effect of over 50% in size. In a few lines:
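Cytotoxicity read as ATP-dependent luminescence (CellTiter-Glo, 30 min room temperature) after 24 h compound treatment at 37 C. LYMP2-026 lymphoblastoid line seeded at 2500 cells/well; AC50 derived by standard Hill equation.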

Assay [25] deals with Glucocorticoid receptor (Homo sapiens) (UniProt P04150). Description: qHTS assay for small molecule antagonists of glucocorticoid receptor signaling (AID 588533; active = well fitted inhibition curve with a large enough effect in the signal ratio, with a control signal flat, not every such curve was filed as active; the % refers to the signal ratio;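 note: cells stimulated with 2 nM dexamethasone as agonist; % is set by controls: 0 for no effect and ±100 for the full control effect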). In outline:
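Antagonist-mode qHTS: compound titrations added to GRE-bla HeLa cells, then dexamethasone 2 nM final; 18 h, 37 C. CCF4 FRET fluorescence normalized to dexamethasone and DMSO; IC50 from Hill fit.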

Assay [26] deals with Voltage-gated inwardly rectifying potassium channel KCNH2 (Homo sapiens) (UniProt Q12809). Description: qHTS Assay for Small Molecule Inhibitors of the Human hERG Channel Activity (AID 588834).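 Note: potency is the fitted concentration of half-maximal effect; lower thallium flux fluorescence means stronger hERG block; nearly all actives have a fitted effect of over 50% in size.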 In outline:
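Homogeneous FluxOR thallium flux assay using hERG-expressing U2OS cells (BacMam). Compound treatment about 10 minutes preceded stimulation; reduced fluorescence taken as channel block.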

The nature of assay [27]: qHTS assay for small molecule agonists of the antioxidant response element (ARE) signaling pathway (AID 651741; active = well fitted activation curve with a large enough effect in the signal ratio; the % refers to the signal ratio; note: % of control where 0% means no effect). In a few lines: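 Beta-lactamase reporter under ARE control in HepG2 cells, 2,000 per well, was induced by 16 h compound treatment at 37 C. Read-out was fluorescence from LiveBLAzer B/G FRET substrate after 2 h at room temperature.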
A short description of assay [28]: qHTS assay for small molecule activators of the p53 signaling pathway (AID 651743; active = well fitted activation curve with a large enough effect in the signal ratio, not every such curve was filed as active; the % refers to the signal ratio; note: series mostly up to about 92 µM; % of control where 0% means no effect). Particulars: HCT-116 p53RE-bla, beta-lactamase FRET ratio, 16 h; activation: stronger effect = higher value. In outline: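 After 16 hours compound treatment at 37 C, HCT-116 cells stably expressing p53RE-driven beta-lactamase were loaded with LiveBLAzer B/G FRET substrate for 2 hours at room temperature. Fluorescence intensity served as the p53 activation read-out.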

Assay [29] can be described thus: qHTS assay to identify small molecules that stimulate interleukin-8 (IL-8) secretion (AID 651758; active = well fitted activation curve with a large enough effect in the signal ratio; the % refers to the signal ratio; note: potency is the fitted concentration of half-maximal effect). In outline:
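Secreted IL-8 measured homogeneously by TR-FRET (two labelled anti-IL-8 antibodies, 1-3 h at room temperature) after a 16 h, 37 C compound treatment of THP-1 cells at 2000 cells/well.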

The target of assay [30] is Nuclear receptor ROR-gamma (Homo sapiens) (UniProt P51449). Description: qHTS assay for small molecule antagonists of the retinoid-related orphan receptor gamma (ROR-gamma) signaling pathway (AID 651802). In outline: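 Luminescence (One-Glo, 30 min RT) measured 16 h after compound addition and doxycycline induction at 37C. Reporter: RORE-luciferase under TET-inducible ROR-gamma in CHO cells.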

Assay [31] can be described thus: qHTS assay for small molecule antagonists of the retinoid-related orphan receptor gamma (ROR-gamma) signaling pathway - cell viability counter screen (AID 720652; active = well fitted curve in the direction sought with a large enough effect in the repeat runs; an effect the other way counts as inactive or inconclusive;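 note: potency is the fitted concentration of half-maximal effect; compound exposure lasted 16 hr before ATP read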). In a few lines:
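Cytotoxicity counter screen: intracellular ATP (CellTiter-Glo luminescence) measured in the doxycycline-induced CHO RORE-luciferase reporter line after 16 hr compound exposure at 37 C, 5% CO2.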

A short description of assay [32]: qHTS assay for small molecule agonists of the antioxidant response element (ARE) signaling pathway measured by Nrf2-dependant transcriptional activity - cell viability counter screen (AID 720653; active = well fitted curve in the direction sought with a large enough effect in the repeat runs; an effect the other way counts as inactive or inconclusive; note: potency is the fitted concentration of half-maximal effect; for max response: % is set by controls: 0 for no effect and ±100 for the full control effect). As to conditions: ARE-bla HepG2 viability, CellTiter-Glo ATP luminescence, 16 h; max response: stronger effect = lower value. In a few lines: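 Cytotoxicity counter screen: intracellular ATP quantified by CellTiter-Glo luminescence in the same ARE-bla HepG2 plates, after 16 h compound exposure and a 2 h beta-lactamase substrate step.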

Sequence of Peroxisome proliferator-activated receptor delta (Homo sapiens) (Q03181 whole entry, looked up): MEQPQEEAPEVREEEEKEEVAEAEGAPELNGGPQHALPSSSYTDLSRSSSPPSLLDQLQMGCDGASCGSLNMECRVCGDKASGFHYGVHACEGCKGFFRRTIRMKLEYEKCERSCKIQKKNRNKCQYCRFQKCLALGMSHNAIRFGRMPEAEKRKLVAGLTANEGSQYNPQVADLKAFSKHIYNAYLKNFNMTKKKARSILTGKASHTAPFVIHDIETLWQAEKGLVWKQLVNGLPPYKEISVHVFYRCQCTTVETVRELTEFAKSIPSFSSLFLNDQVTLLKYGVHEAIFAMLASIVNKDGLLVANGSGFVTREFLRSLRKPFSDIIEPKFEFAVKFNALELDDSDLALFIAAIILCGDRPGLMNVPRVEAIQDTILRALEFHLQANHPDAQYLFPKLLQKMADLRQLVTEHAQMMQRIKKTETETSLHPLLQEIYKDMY
Sequence of Voltage-gated inwardly rectifying potassium channel KCNH2 (Homo sapiens) (Q12809 whole entry, looked up): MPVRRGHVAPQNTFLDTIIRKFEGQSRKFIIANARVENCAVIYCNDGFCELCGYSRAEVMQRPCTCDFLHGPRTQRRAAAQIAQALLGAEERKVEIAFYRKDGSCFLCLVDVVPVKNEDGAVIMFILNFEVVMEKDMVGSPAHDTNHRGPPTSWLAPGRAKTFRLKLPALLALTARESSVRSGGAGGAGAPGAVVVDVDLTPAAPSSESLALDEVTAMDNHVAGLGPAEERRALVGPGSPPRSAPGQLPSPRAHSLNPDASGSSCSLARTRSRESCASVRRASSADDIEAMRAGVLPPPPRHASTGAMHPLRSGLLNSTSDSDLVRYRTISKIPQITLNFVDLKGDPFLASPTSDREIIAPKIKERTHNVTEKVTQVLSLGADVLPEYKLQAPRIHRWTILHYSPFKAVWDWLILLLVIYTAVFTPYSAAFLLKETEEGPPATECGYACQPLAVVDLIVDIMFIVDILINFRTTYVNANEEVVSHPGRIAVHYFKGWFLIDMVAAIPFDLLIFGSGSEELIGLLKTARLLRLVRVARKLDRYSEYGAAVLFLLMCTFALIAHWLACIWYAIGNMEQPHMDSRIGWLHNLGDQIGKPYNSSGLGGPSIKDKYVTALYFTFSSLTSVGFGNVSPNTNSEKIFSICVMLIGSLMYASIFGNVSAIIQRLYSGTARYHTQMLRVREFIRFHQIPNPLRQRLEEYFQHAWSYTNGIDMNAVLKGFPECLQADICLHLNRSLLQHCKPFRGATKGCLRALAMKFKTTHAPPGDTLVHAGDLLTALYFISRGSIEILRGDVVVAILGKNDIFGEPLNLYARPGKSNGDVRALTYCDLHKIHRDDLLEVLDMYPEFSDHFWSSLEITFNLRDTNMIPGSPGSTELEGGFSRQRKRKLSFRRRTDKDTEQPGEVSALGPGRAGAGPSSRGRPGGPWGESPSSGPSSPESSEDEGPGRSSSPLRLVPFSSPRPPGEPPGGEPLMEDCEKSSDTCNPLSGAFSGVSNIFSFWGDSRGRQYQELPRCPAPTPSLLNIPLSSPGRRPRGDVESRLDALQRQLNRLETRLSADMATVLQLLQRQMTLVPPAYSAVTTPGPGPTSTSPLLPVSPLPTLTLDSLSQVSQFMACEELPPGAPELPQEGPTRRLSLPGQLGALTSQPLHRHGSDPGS
Sequence of Glucocorticoid receptor (Homo sapiens) (P04150 whole entry, looked up): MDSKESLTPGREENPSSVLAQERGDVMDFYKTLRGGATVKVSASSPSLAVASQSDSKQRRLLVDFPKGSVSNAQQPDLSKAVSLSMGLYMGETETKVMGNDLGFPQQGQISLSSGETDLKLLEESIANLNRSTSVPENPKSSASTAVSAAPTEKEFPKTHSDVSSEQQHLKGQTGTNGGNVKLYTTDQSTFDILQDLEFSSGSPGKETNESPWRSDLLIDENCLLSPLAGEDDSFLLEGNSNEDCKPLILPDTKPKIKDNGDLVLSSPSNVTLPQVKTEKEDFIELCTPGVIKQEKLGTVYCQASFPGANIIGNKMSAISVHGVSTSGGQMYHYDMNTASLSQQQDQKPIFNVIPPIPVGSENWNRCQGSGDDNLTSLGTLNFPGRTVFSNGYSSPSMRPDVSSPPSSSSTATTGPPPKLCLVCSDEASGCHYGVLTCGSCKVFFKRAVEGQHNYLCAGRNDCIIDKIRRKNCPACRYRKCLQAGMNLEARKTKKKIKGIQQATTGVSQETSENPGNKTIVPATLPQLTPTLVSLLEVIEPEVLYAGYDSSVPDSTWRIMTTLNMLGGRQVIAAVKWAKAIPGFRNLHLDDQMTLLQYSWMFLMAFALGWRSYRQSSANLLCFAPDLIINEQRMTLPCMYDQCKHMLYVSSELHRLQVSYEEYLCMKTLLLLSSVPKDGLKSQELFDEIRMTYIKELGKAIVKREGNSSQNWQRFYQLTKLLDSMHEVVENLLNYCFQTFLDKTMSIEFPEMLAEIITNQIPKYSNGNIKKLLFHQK
Sequence of Nuclear receptor ROR-gamma (Homo sapiens) (P51449 whole entry, looked up): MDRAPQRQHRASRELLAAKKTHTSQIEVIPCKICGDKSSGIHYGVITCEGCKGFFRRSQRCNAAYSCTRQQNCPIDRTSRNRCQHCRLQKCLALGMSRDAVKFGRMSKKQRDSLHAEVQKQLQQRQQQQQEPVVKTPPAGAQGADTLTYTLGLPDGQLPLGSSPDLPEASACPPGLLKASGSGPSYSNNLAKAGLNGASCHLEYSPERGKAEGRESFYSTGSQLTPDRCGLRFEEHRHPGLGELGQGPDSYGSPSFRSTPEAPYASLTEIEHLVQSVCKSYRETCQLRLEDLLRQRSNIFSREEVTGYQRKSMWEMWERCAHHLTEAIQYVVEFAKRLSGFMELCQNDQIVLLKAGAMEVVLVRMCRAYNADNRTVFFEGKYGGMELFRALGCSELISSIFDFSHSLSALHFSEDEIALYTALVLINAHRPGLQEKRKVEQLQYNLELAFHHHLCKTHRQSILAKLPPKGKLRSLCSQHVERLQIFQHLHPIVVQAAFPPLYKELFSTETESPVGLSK

For `Cc1ccccc1C(=O)O`, in [1], the compound was classed as inactive.
As to `ClC1=C(Cl)C(Cl)(Cl)C(Cl)=C1Cl`, the Potency in assay [2] is 5.01 µM (active); in assay [3] it was 7.94 µM (active); in assay [4] it was 6.31 µM (active); in assay [5], 6.31 µM (active); in assay [6], 3.98 µM (active); in assay [7], 6.31 µM (active). Moreover, the Potency was 6.31 µM (active) in assay [8]; 6.31 µM (active) in assay [9]; 5.01 µM (active) in assay [10]; 10 µM (active) in assay [11]; 6.31 µM (active) in [12]; 7.94 µM (active) in assay [13]. The Potency in [14] was 3.16 µM (active); in assay [15], 3.16 µM (active); in assay [16], 5.01 µM (active); in assay [17], 6.31 µM (active); in assay [18] it was 7.94 µM (active); in assay [19] it was 6.31 µM (active). Besides, the Potency was 7.94 µM (active) in [20]; 7.94 µM (active) in assay [21]; 6.31 µM (active) in [22]; 3.16 µM (active) in [23]; 10 µM (active) in assay [24]; 22.4 µM (active) in assay [26]. Besides, the Potency in assay [29] was 29.8 µM (active); in [30] it was 13.3 µM (active); in [31], 11.9 µM (active); in assay [32] it was 35.5 µM (active). The Potency result in assay [25] and in assay [27] was “inactive” throughout. In addition, in assay [1], the result was inactive. The activation in assay [28] was 12.3%. The max response in assay [32] is -1.05%.
Consider `O=C1CCCCCCCCCCC1`, for which, in assay [1], the outcome was inactive.
For `CCCCCCCCO`, the result in assay [1] was inactive.
